# USP2a block = inhibitors of human ubiquitin-specific protease USP2a. Potency, µM (titrated, usually from 38.3 µM), inactives show at the highest dose activity change, negative = inhibition, hits mostly inhibitors. AID 463254. O75604. 330,000 compounds, 0.01% hits. USP2 core, Ub-CHOP2 coupled fluorogenic reporter, 485/531;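 note: potency is the fitted concentration of half-maximal effect; plate controls were DMSO wells for no effect and full inhibition by NEM control for full effect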
#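 Deubiquitinase activity read as fluorescence (485/531 nm) after Ub-CHOP2 cleavage activates the enterokinase reporter on its substrate; USP2 core 10nM, Ub-CHOP2 and substrate 25nM each, 30min compound preincubation then 60min RT; data normalized to NEM, curves fitted.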
# D1 potentiator = human D1 dopamine receptor positive modulation | P21728 | HEK293 TREx D1 cells, calcium flux, dopamine EC20 potentiation | potentiation, % at 10 µM | 360,000 compounds, 0.036% hits; in the data active = potentiation above about 30%; note: 0% is about no effect
# Target sequence (P21728 whole entry, looked up): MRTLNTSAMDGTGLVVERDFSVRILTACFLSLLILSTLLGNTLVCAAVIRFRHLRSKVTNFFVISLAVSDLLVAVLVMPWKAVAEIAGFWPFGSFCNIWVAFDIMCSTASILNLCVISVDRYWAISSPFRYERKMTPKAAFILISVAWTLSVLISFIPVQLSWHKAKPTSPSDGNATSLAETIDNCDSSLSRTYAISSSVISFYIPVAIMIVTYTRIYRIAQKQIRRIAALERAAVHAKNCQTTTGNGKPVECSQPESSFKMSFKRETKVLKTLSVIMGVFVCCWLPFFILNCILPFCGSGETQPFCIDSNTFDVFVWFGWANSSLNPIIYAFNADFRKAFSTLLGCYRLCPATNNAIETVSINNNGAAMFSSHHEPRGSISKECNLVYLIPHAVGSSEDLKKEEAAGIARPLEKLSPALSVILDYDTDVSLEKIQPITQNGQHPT
# Eya2 inh = Eya2 (human) phosphatase inhibition | O00167 | recombinant Eya2, OMFP fluorescence dephosphorylation (OMFP is methylfluorescein phosphate) | Potency, µM (series often up to 76.9 µM), for the others: top-dose activity, negative = inhibition, actives largely listed as inhibitors | 330,000 compounds, 0.006% hits; note: potency is the fitted concentration of half-maximal effect; % is set by controls: 0 for no effect and ±100 for the full control effect
#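 Eya2 protein (added as 0.2 uM solution) was preincubated with compound for 10 min at ambient temperature in 50 mM HEPES pH 7.5, 50 mM NaCl, 5 uM MgCl2, 0.05% BSA, 1 mM DTT. OMFP (added at 50 uM) then reacted 10 min; fluorescence read at 485/525 nm.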
# D1 agonist = human D1 receptor agonism | P21728 | HEK293 T-REx D1 cells, calcium flux, agonist mode | activation, % at 2 µM | 360,000 compounds, 1% hits; in the data active = activation above about 30%; note: 0% is about no effect
#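 Inducible HEK293 T-REx D1 cells, force-coupled to calcium signalling, were plated at 4000 cells/well with tetracycline and held overnight at 30 C. After no-wash calcium dye loading, compound-evoked calcium rise over 180 s flagged agonists.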
# D1 antag = antagonists of human D1 dopamine receptor; AID 504652; HEK293 TREx D1 cells, calcium flux, dopamine EC80; active compounds read low; activity change, negative = inhibition, % at 10 µM; P21728; 360,000 compounds, 3.2% hits; in the data active = activity change below about -30%; note: % is set by controls: 0 for no effect and ±100 for the full control effect
#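 Kinetic fluorescence of a calcium dye serves as the read-out. D1-expressing Hek293 Trex cells, induced overnight at 30 C, are exposed to compound for 180 s before an EC80 dopamine addition, then read 180 s further.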
# GALK inh = galactokinase (human) inhibition. P51570. Purified GALK, Kinase-Glo residual ATP luminescence. Potency, µM (highest dose often 57.5 µM), for the others: at the top dose activity change, negative = inhibition, actives largely listed as inhibitors. 270,000 compounds, 0.007% hits. AID 1868; note: potency is the fitted concentration of half-maximal effect; % is set by controls: 0 for no effect and ±100 for the full control effect
#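 Kinase-Glo Plus luminescence measured ATP left after a 1 h room-temperature reaction. The reaction used 5 nM GALK, 100 uM galactose and 35 uM ATP at pH 8.0 (20 mM HEPES, 5 mM MgCl2, 60 mM NaCl, 1 mM DTT, 0.01% BSA).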
# Starred values were filed as active, the others as inactive; ? = inconclusive; / = no result given. The list is not random: actives were taken first. Their share in the collection is about 3.9%. Unless noted, calls come from the whole dose curve; as a rule, active = well fitted inhibition curve with a large enough effect; inconclusive = small, poorly fitted or top-dose-only effect, or effect the other way; inactive = flat fitted curve, though single readings scatter.
SMILES,USP2a block,D1 potentiator,Eya2 inh,D1 agonist,D1 antag,GALK inh
CC(=O)N(Nc1ccccc1)c1ccccc1,-1%,-1,10%,0,-52*,-1%
O=C1NC(=O)/C(=C/c2ccc(OS(=O)(=O)c3ccc(F)cc3F)cc2)N1,2%,-1,10%,6,-31*,1%
COC(=O)COc1nsnc1N1CCOCC1,0%,-6,-11%,1,-60*,0%
O=C(Nc1ncccc1O)c1cccc(S(=O)(=O)N2CCc3ccccc32)c1,-2%,1,7%,0,-4,8%
COC(=O)c1sc2cccc(F)c2c1S(=O)(=O)Nc1cc(OC)cc(OC)c1,/,-5,/,22,25,/
O=C(CNC(=O)c1ccco1)OCc1c(F)cccc1Cl,3%,1,6%,4,7,/
Cc1ccc(C2(C)NC(=O)N(CC(=O)Nc3ccccc3N3CCCC3)C2=O)cc1 (stereo not drawn),0%,5,2%,47*,5,/
O=C(CSc1nc2ccccc2s1)N1c2ccccc2Sc2ccc(Cl)cc21,1%,-10,4%,2,-49*,-1%
COc1ccc(-c2cn[nH]c2-c2ccc(OC)cc2O)cc1,2%,2,10%,-1,3,6%
O=C(O)c1cc(-n2c(/C=C\c3ccc(F)cc3)nc3ccccc3c2=O)ccc1Cl,/,1,/,-3,-32*,/
COc1ccc(C2c3c(n(C)c4ccccc34)C(=O)N2CC(=O)Nc2ccccc2Cl)cc1 (stereo not drawn),/,-3,/,19,-25,/
Cc1[nH]c2ccccc2c1/C=N/NC(=O)Nc1ccccc1,-2%,-8,-1%,3,-9,0%
O=C(CN1C(=O)NC2(CCCC2)C1=O)OCc1ccc(Br)cc1,0%,-4,14%,1,-66*,/
O=C(O)/C=C/C(=O)N1CCN(c2cccc(Cl)c2)CC1,0%,-20,5%,6,-41*,2%
CCc1ccc(NC(=O)c2[nH]c(C)c(C(C)=O)c2C)cc1,2%,-9,-16%,19,-39*,8%
O=S(=O)(c1ccc(OC(F)(F)F)cc1)N1CCC(O)(c2cccc(C(F)(F)F)c2)CC1,2%,-6,-16%,34*,-5,1%
Cc1ccc(C(=O)NNC(=O)c2ccco2)cc1,-2%,8,0%,3,11,1%
Cc1[nH]c2ccc(C(=O)N3CCN(c4cccc(Cl)c4)CC3)cc2c1C,-2%,-7,-1%,7,-24,-12%
CC(C)NC(=O)c1ccc(CSc2nc3ccncc3n2Cc2cccc(F)c2)cc1,/,-1,/,0,6,/
CCCCCCCC1CC(CSc2ncn[nH]2)OC1=O (stereo not drawn),-1%,-7,4%,-2,-13,0%
COc1ccc(CCNC(=S)NC(=O)c2ccc(Br)cc2)cc1OC,-1%,1,0%,2,-5,5%
Nc1c2c(nc3ccn(-c4ccccc4)c(=O)c13)CCCCC2,0%,-10,13%,0,-35*,6%
O=C(CSC(=S)N1CCCC1)N(Cc1nnc(-c2ccccc2Cl)o1)C1CC1,-2%,/,1%,5,-67*,/
Cc1cc(C)n(-c2nnc(Nc3ccc(C)c(Cl)c3)c3ccccc23)n1,/,-6,/,1,-40*,/
CCOC(=O)Cc1c(C)nc2c(-c3ccc(Cl)cc3)c(C(F)(F)F)nn2c1C,/,-1,/,15,-4,/
SMILES,USP2a block,D1 potentiator,Eya2 inh,D1 agonist,D1 antag,GALK inh
CC(C)c1ccc(CN2CCN(C(=O)CSc3nnnn3C3CC3)CC2)cc1,3%,-2,12%,5,-36*,/
COc1ccc(CC2(CO)CCN(S(=O)(=O)c3sccc3C)CC2)cc1,-5%,-6,-16%,32*,-14,4%
O=C(Cn1c(=O)oc2cc(S(=O)(=O)NCc3ccccc3)ccc21)NCc1ccccc1Cl,/,-4,/,18,-6,/
CCOC(=O)C1CCCN(S(=O)(=O)c2cc3c4c(c2)CC(=O)N4CCC3)C1 (stereo not drawn),/,2,/,-1,/,/
COc1cccc(-c2nc(CSCC(=O)NCCc3ccc(Cl)cc3)c(C)o2)c1,/,4,/,48*,-36*,/
O=C(Nc1ccc(Cl)c(Cl)c1)Nc1ccccc1O,-7%,-4,-3%,21,-37*,-6%
CCOc1ccccc1C(=O)Nc1ccc(S(=O)(=O)Nc2ncccn2)cc1,/,2,/,0,0,/
COc1ccc(NC(=O)c2ccco2)cc1NC(=O)c1cc(Br)ccc1Cl,/,-2,/,1,2,/
CC(Oc1cc2oc(=O)c3c(c2cc1Cl)CCC3)C(=O)NC1CC(C)(C)NC(C)(C)C1 (stereo not drawn),0%,-2,3%,4,38,-3%
CC(C)n1cnnc1SCC(=O)Nc1ccc(N2CCCCC2)cc1,-1%,-12,-8%,0,-15,/
CCCCS(=O)(=O)c1nc(-c2ccc(Br)cc2)cc(-c2ccccc2)c1C#N,/,-2,/,15,-14,/
COc1ccc(/C=N/NC(=O)c2ccc(-n3cnnn3)cc2)cc1,0%,12,33%,1,-65*,/
Cc1c(Cl)ccc2sc(NC(=O)c3ccc(S(=O)(=O)N4CCCC4)cc3)nc12,/,-1,/,2,2,/
O=C(CN1CCN(S(=O)(=O)c2ccccc2)CC1)Nc1ccc2c(c1)OCO2,-2%,-7,-8%,0,-32*,-4%
CC(C)N(c1ccccc1)c1ccc(NC(=S)NCCN(C)C)cc1,5%,-4,1%,34*,8,6%
CCN(CC)S(=O)(=O)c1ccc(C(=O)OCCN2C(=O)c3cccc4c(N5CCOCC5)ccc(c34)C2=O)cc1,4%,-7,-1%,15,-23,1%
N#C/C(=C\c1ccc(N2CCOCC2)o1)C(=O)NCCc1ccccc1,?,0,?,124*,2,1%
CC1(C)OC(=O)C2(Cc3c(F)cccc3N3CCCC32)C(=O)O1 (stereo not drawn),/,5,/,2,-22,/
COc1cc(Cl)c(C)cc1NC(=O)c1cnn(-c2ccc(C)cc2)c1-n1cccc1,/,1,/,0,7,/
CCC(=O)Nc1sc2c(c1C(=O)Nc1ccc(Br)cc1)CCCCC2,/,-3,/,4,-31*,/
CCOc1ccc(CNC(=O)c2cnc3sc(N4CCOCC4)nn3c2=O)cc1,/,-4,/,0,-61*,/
NC(=O)NOCc1ccc(Cl)cc1Cl,-7%,6,8%,1,13,7%

# Screening results as filed in PubChem BioAssay.
